Experiment [1] is described as follows: Primary qHTS for inhibitors of nuclear receptor binding SET domain protein 2 (NSD2) in an isogenic RCH-ACV NSD2 p.E1099K mutant (9B) (AID 1645876). Background: qHTS replaces the single test concentration by a dilution series.
The nature of experiment [2]: Primary qHTS for inhibitors of nuclear receptor binding SET domain protein 2 (NSD2) in an RCH-ACV wild type WT cells (2C) (AID 1645877).

“And” between values parts separate entries of the source, which are not always exact repeats. Equal values may be shown once. Inconclusive results are not listed. Unmarked numbers belong to inactive results. The source made the active and inactive calls. Calls follow the shape of the dose curve; as a rule, active = well fitted curve in the direction sought with a large enough effect; inconclusive = small, poorly fitted or top-dose-only effect, or another doubt; inactive = no such curve, though single readings can be large; an effect the other way counts as inactive or inconclusive.
% is scaled to controls: 0 for no effect and ±100 for the full control effect; potency is read from the fitted curve at half-maximal effect.
Also: nearly all actives have a fitted effect of over 70% in size.

`C=C1C[C@@]23CC[C@@H]4[C@](C)(C(=O)O)CCC[C@@]4(C)C2=CC[C@H]1C3`: the Potency entry in experiment [1] and in experiment [2] was “inactive” in each case.
Turning to `CC1(C)C(=O)N2c3ccccc3[C@]3(CC(n4cnc5ccccc5c4=O)C(=O)O3)[C@H]2N1O` (some centres not stated), the Potency result in experiment [1] and in experiment [2] was “inactive” throughout.
`C=C1CCC2C(C)(C(=O)O)CC(O)CC2(C)C1CC/C(C)=C/C(=O)O` (configuration not stated): the Potency entry in experiment [1] and in experiment [2] was “inactive” in each case.
On to `O=C(O)Cc1nn(Cc2nc3cc(C(F)(F)F)ccc3s2)c(=O)c2nccnc12`, for which the Potency result in experiment [1] and in experiment [2] was “inactive” in each case.
On to `CC1CCC2C(C)(C)C(O)CCC2(C)C12Cc1c(O)cc3c(c1O2)C(N)=NC3` (configuration not stated), for which the Potency entry in experiment [1] and in experiment [2] was “inactive” each time.
With `NC(=O)c1cccc(-c2cc(O)cc(OC(=O)NC3CCCCC3)c2)c1`, the Potency result in experiment [1] and in experiment [2] was “inactive” each time.
With `CCOC(=O)c1ccnc(CNCC(=O)N(CC)CCN(C)C)c1`, the Potency result in experiment [1] and in experiment [2] was “inactive” throughout.
Consider `C[C@@H]1O[C@@H](O[C@H]2[C@H](O[C@H]3[C@H](O[C@H]4CC[C@@]5(CO)C(CC[C@]6(C)C5CC=C5C7CC(C)(C)C[C@@H](O)[C@]7(C)CC[C@]56C)C4(C)C)O[C@H](C(=O)O)[C@@H](O)[C@@H]3O)OC[C@@H](O)[C@@H]2O)[C@H](O)[C@H](O)[C@H]1O` (some centres not stated), for which the activity change, negative = viability loss in experiment [1] is -1.45% [at 9.23 µM]. In addition, in experiment [2], the activity change, negative = cell killing is -8.5% [at 9.23 µM].
As for `CCOC(=O)[C@H]1O[C@@H]1C(=O)N[C@@H](CC(C)C)C(=O)NCCC(C)C`, the Potency entry in experiment [1] and in experiment [2] was “inactive” in each case.
For the compound `CC(C)CC(=O)OC[C@H]1O[C@@](COC(=O)CC(C)C)(O[C@H]2O[C@H](CO)[C@@H](O)[C@H](O)[C@H]2OC(=O)CC(C)C)[C@@H](OC(=O)CC(C)C)[C@@H]1O`, the Potency result in experiment [1] and in experiment [2] was “inactive” in each case.
Consider `CC1[C@@H](O)[C@@H](O)C2[C@]3(C)C(C[C@H]4OC(=O)[C@H](O)[C@]1(O)[C@@]24C)C(C)(O)C[C@H](O)[C@H]3O` (some centres not stated), for which the Potency entry in experiment [1] and in experiment [2] was “inactive” in each case.
Turning to `CC1CC(=O)C2=C(O1)OC1(C)CCC3C(C)(C)C=CC(=O)C3(C)C1C2` (configuration not stated), the Potency result in experiment [1] and in experiment [2] was “inactive” throughout.
`C[C@@H]1C(=O)O[C@H]2[C@H]1CC[C@@]1(C)C(=O)C=C[C@](C)(O)[C@H]21`: the Potency result in experiment [1] and in experiment [2] was “inactive” throughout.
Consider `CC(C#N)C(C)O[C@@H]1O[C@H](CO)[C@@H](O)[C@H](O)[C@H]1O` (some centres not stated), for which the Potency entry in experiment [1] and in experiment [2] was “inactive” throughout.
With `Nc1ccn([C@@H]2C(F)=C(CO)[C@@H](O)[C@H]2O)c(=O)n1`, the Potency in experiment [1] is 372 nM (active); in experiment [2], 332 nM (active).
In the same order, the values of `O=C(O[C@H]1[C@@H]2C=CO[C@@H](O[C@@H]3O[C@H](CO)[C@@H](O)[C@H](O)[C@H]3O)[C@@H]2[C@@]2(CO)O[C@@H]12)c1ccc(O)cc1` are “inactive” and “inactive”.
As to `COc1cc(C[C@H]2COC(=O)[C@@H]2Cc2ccc(O)c(OC)c2)ccc1O`, the Potency entry in experiment [1] and in experiment [2] was “inactive” each time.
For the compound `CCOc1cc2ncc(C#N)c(Nc3ccc(OCc4ccccn4)c(Cl)c3)c2cc1NC(=O)/C=C/CN(C)C`, the Potency in experiment [1] was 282 nM (active) and 1.32 µM (active); in experiment [2] it was 282 nM (active) and 833 nM (active).
On to `CC1(C)C[C@H]2C3=CCC4[C@@]5(C)CC[C@H](O[C@H]6O[C@H](C(=O)O)[C@@H](O)[C@H](O)[C@H]6O[C@H]6O[C@H](CO)[C@@H](O)[C@H](O)[C@H]6O[C@@H]6O[C@H](CO)[C@@H](O)[C@H](O)[C@H]6O)[C@](C)(CO)C5CC[C@@]4(C)[C@]3(C)CC[C@@]2(C)[C@H](O[C@@H]2OC[C@H](O)[C@H](OC3O[C@H](CO)[C@@H](O)[C@H](O)[C@H]3O)[C@H]2O)[C@@H]1O` (some centres not stated), for which the outcome in experiment [1] and in experiment [2] was “inactive [at 9.23 µM]” throughout.
In the case of `CO[C@@H]1CC[C@H](OC[C@]2(COC(=O)c3ccc(C)[nH]3)[C@H](OC(C)=O)CC[C@@]3(C)[C@@H]4CC=C(C)[C@@H](C5=C(O)C(=O)OC5O)[C@]4(C)CC[C@@H]32)O[C@H]1C` (some centres not stated), the Potency entry in experiment [1] and in experiment [2] was “inactive” each time.
For the compound `C=C1C(OC(C)=O)C(=O)C2C(C)(C)C(OC(C)=O)CCC2(C)C1CC(OC(C)=O)/C(C)=C/COC(C)=O` (configuration not stated), the Potency result in experiment [1] and in experiment [2] was “inactive” each time.
For the compound `C=CC(C)(CC/C=C(\C)CC/C=C(\C)CC(O)/C=C(\C)C(=O)O)O[C@@H]1O[C@H](CO)[C@@H](O)[C@H](O)[C@H]1O[C@@H]1O[C@H](CO)[C@@H](O)[C@H](O)[C@H]1O` (some centres not stated), the Potency entry in experiment [1] and in experiment [2] was “inactive” each time.
Turning to `CCC(C)(O)C(O)C(=O)OCc1ccc(O[C@@H]2O[C@H](CO)[C@@H](O)[C@H](O)[C@H]2O)cc1` (some centres not stated), the Potency result in experiment [1] and in experiment [2] was “inactive” each time.
On to `C[C@@H]1O[C@@H](O[C@H]2[C@H](OC(=O)[C@]34CCC(C)(C)C[C@H]3C3=CCC5[C@@]6(C)C[C@H](O)[C@H](O[C@@H]7O[C@H](CO)[C@@H](O[C@@H]8O[C@H](CO)[C@@H](O)[C@H](O)[C@H]8O)[C@H](O)[C@H]7O)[C@@](C)(CO)C6[C@H](O)C[C@@]5(C)[C@]3(C)C[C@H]4O)OC[C@H](O)[C@@H]2O)[C@H](O)[C@H](O)[C@H]1O[C@@H]1OC[C@@H](O)[C@H](O[C@@H]2OC[C@](O)(CO)[C@H]2O)[C@H]1O` (some centres not stated), for which the activity change, negative = viability loss in experiment [1] is -3.67% [at 9.23 µM]. For the same compound, the activity change, negative = cell killing in experiment [2] is 2.2% [at 9.23 µM].
With `Cc1coc2c1CC1OC1(C)CCC1OC1(C)C2` (configuration not stated), the Potency entry in experiment [1] and in experiment [2] was “inactive” in each case.
As for `C[C@@H]1O[C@@H](O[C@H]2[C@H](O)[C@@H](C(=O)O)O[C@@H](O[C@H]3CC[C@@]4(C)C(CC[C@]5(C)C4CC=C4C6CC(C)(C)CC[C@]6(C(=O)O)CC[C@]45C)C3(C)C)[C@@H]2O[C@@H]2O[C@H](CO)[C@@H](O)[C@H](O)[C@H]2O)[C@H](O)[C@H](O)[C@H]1O` (some centres not stated), the activity change, negative = viability loss in experiment [1] is -6.46% [at 9.23 µM]. Moreover, in experiment [2], the activity change, negative = cell killing was -4.73% [at 9.23 µM].

For the origin of these results see PubChem BioAssay (NCATS).
